GPR151 activ: activates the human receptor GPR151; Q8TDV0; PathHunter beta-arrestin GPR151 cells, luminescence; activation, % at 11.2 µM; actives 1% (n = 650,000); in the data active = activation above about 4.9%;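 note: 0% = median of compound wells and 100% = cells with positive control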
MITF inh: blocks human microphthalmia-associated transcription factor | O75030 | AlphaScreen MITF homodimerization, bead proximity signal | inhibition, % at 2.6 µM | actives 0.91% (n = 650,000); in the data active = inhibition above about 50%;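 note: 0% = vehicle wells with protein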
FBW7 activator: human FBW7 E3 ligase activation, primary screen; AlphaScreen FBW7–phospho-cyclin E peptide binding, activator screen; normalized activity (activation), % at 26.1 µM; actives 0.13% (n = 650,000); in the data active = normalized activity above about 1.9%;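 note: purified mutant Fbw7 with reduced substrate affinity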
TEAD-YAP block: TEAD-YAP interaction inhibition. HEK-TIYL cells, TEAD-Gal4/YAP UAS-luciferase luminescence. inhibition, % at 9.12 µM. actives 1.4% (n = 640,000); in the data active = inhibition above about 32%;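 note: 0% = median of test compound wells and 100% = reference inhibitor wells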
Active calls of the source: *; . = no result given. The list is not random: actives were taken first. Their share in the collection is about 3.5%.

SMILES	GPR151 activ	MITF inh	FBW7 activator	TEAD-YAP block
COc1ccc(CNC(=O)c2cc(-c3ccccn3)nc3ccccc23)cc1	1	-1	0	14
CCOc1cc(CN2CCN(Cc3cccc(OC)c3OC)CC2)ccc1OC	1	11	0	-7
Cc1cc(NC(=O)CSc2nc(Nc3ccc4c(c3)OCO4)c3ccccc3n2)n[nH]1	1	9	0	50*
C=CCNc1cc(-c2ccccc2)nc2ncnn12	0	-2	0	-3
CN1C(=O)CC(c2cn(Cc3ccccc3)c3ccccc23)C1=O (stereo unspecified)	2	-2	0	-7
CC(=O)Nc1cccc(-c2cnc3c(NCC(C)C)nccn23)c1	-2	11	0	65*
Cc1ccc(-c2c(C)nn3c(NCCCn4ccnc4)cc(C)nc23)cc1	-1	16	0	-3
CCOc1ccccc1NC(=O)C(C)Oc1ccccc1 (stereo unspecified)	0	-13	0	-1
COc1ccc(C(=O)Nc2cc([N+](=O)[O-])ccc2OC)cc1	2	-11	0	1
Cc1occc1C(=O)N/N=C/c1cc(Br)ccc1O	-4	18	0	47*
Nc1nc(Nc2ccc3c(c2)OCO3)cc(Nc2nccc3ccccc23)n1	-1	10	0	36*
c1ccc(-c2cn3nc4c(nc3n2)CCCC4)cc1	-9	3	0	85*
Cc1cccc(NC(=O)Oc2ccc(C(C)(C)c3ccc(OC(=O)Nc4cccc(C)c4)cc3)cc2)c1	0	1	0	-2
O=C(CSc1nc2ccccc2c(=O)n1C1CC1)c1ccc(F)cc1	-1	3	0	-4
O=C(CC12CC3CC(CC(Br)(C3)C1)C2)OCC(=O)c1ccccc1	3	2	0	67*
Cc1cc2ccccc2n1CCNC(=O)Cc1ccc(F)cc1	1	-1	0	-1
CCCSc1nnc(NC(=O)c2cccc(OC)c2)s1	-2	17	0	-4
COc1cc(CN2CCC3(C=Cc4ccccc43)CC2)cc2c1OCO2	-1	.	.	.
O=C(NCC1Cc2c(F)ccc(-c3ccc(C(=O)C4CC4)cc3)c2O1)c1cnsn1 (stereo unspecified)	-1	-10	0	56*
COC(=O)CCN1CCN(Cc2ccc3c(c2)OCO3)CC1	4	36	-1	15
COc1ccccc1NC(=O)Cn1c(C)cc(=O)c2ccccc21	-1	-2	0	64*
O=C(c1ccc(CN2CCC(Cc3ccccc3)CC2)cc1)N1CCOCC1	-1	4	0	4
CCS(=O)(=O)C1=NN2C(=N)/C(=C\c3ccc(Br)o3)C(=O)N=C2S1	0	78*	-1	0
O=C1NC2(CCN(C(=O)c3nccc4ccccc34)CC2)Nc2ccc(Cl)cc21	1	-9	0	78*
O=C(NCC(c1ccco1)S(=O)(=O)c1ccc(F)cc1)OCc1ccccc1 (stereo unspecified)	2	0	0	-1
SMILES	GPR151 activ	MITF inh	FBW7 activator	TEAD-YAP block
Cc1ccccc1C(=O)/C(C#N)=N/Nc1c(C)n(C)n(-c2ccccc2)c1=O	0	70*	-1	20
Cc1c(C(=O)OCCOC(C)C)[nH]c2c1C(=O)CC(C)(C)C2	1	-4	0	-6
COc1ccc(C2CC(c3c(O)cc(C)oc3=O)=NCCS2)c(OC)c1 (stereo unspecified)	0	-2	0	42*
CC(=N\NC(=O)c1ccco1)/C(C)=N/NC(=O)c1ccco1	-1	2	0	-50
COc1cc(CNc2ccc(-c3cccc(C(C)=O)c3)cn2)cc(OC)c1OC	2	13	0	34*
Nc1nc(-c2ccco2)nn1C(=O)c1ccccc1	0	16	2.0*	-2
O=S(=O)(c1cccs1)N1CCN(CCO)CC1	1	-2	0	7
COC(=O)n1c(Cn2c(=O)oc3ccccc32)nc2ccccc21	2	-9	0	-1
CCc1c(C(=O)NC2CCCc3ccccc32)[nH]c(C)c1C(C)=O (stereo unspecified)	0	-7	0	37*
COc1ccc(C2=CC(c3cccc(OC)c3)n3ncnc3N2)cc1 (stereo unspecified)	2	2	0	43*
CCN(c1ncnc(N)c1[N+](=O)[O-])C1CCCCC1	0	21	0	51*
CCCC(=O)Nc1ccc(Cl)c(C(F)(F)F)c1	2	10	0	14
OCCNc1nccn2c(-c3cccc4ccccc34)cnc12	-1	3	0	-17
CN(C)C(CO)C(O)c1ccc([N+](=O)[O-])cc1 (stereo unspecified)	-2	-11	0	-11

Source: PubChem BioAssay
